Experimental data published in PubChem BioAssay (NCATS).
Records with an inconclusive call do not appear. Where a call stands in place of a potency, no number is given. Active and inactive are the calls of the source. Calls follow the shape of the dose curve; as a rule, active = well fitted inhibition curve with a large enough effect; inconclusive = small, poorly fitted or top-dose-only effect; inactive = flat fitted curve, though single readings scatter.

Experiment: Drug repurposing screens with cells derived from glioblastoma tumor samples (AID 1345199); also: nearly all actives have a fitted effect of over 40% in size
Settings: GBM patient neurospheres viability, ATP luminescence, 48 h; Potency: tumour line A unless noted; series mostly up to 45.9 µM
Procedure, shortened: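 Four patient lines of CD133+ GBM neurospheres were screened at several concentrations; hits were retested in those lines plus three slower-growing GBM lines, using 48-hour treatment and ATP-based viability.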
With `CCC1(CCC(C)C)C(=O)NC(=O)NC1=O` the Potency was “inactive”. With `CCCCCCCCCC(CC)c1ccc(S(=O)(=O)O)cc1` (stereo not given) the Potency was “inactive”. With `c1cc2ccc3cccc4ccc(c1)c2c34` the Potency was “inactive”. With `CC(C)(C)NC[C@H](O)c1ccc(O)cc1Cl` the Potency was “inactive”. With `C=CC(=O)NCNC(=O)C=C` the Potency was “inactive”. With `CCCCCCCCc1ccc(O)cc1` the Potency was “inactive”. In the case of `OCCCBr`, the Potency is reported as “inactive”. For `CCOP(=O)(NC(C)C)Oc1ccc(SC)c(C)c1` (stereo not given), the Potency was “inactive”. For `O=C(O)C(Cl)Cl`, the Potency was “inactive”. In the case of `O=C(O)c1cc(Oc2ccc(C(F)(F)F)cc2Cl)ccc1[N+](=O)[O-]`, the Potency is reported as “inactive”. With `S=C(SSC(=S)N1CCCCC1)N1CCCCC1` the Potency was “inactive”. For `CCCCOC(=O)c1ccccc1C(=O)OCc1ccccc1`, the Potency was “inactive”. For `O=S(=O)(O)C(F)(F)C(F)(F)C(F)(F)C(F)(F)C(F)(F)C(F)(F)C(F)(F)C(F)(F)F`, the Potency was “inactive”. In the case of `CCOCCOC(C)=O`, the Potency is reported as “inactive”. For `Cc1cc(O)ccc1Cl`, the Potency was “inactive”. For `Nc1c(Cl)c(Cl)c(Cl)c(Cl)c1Cl`, the Potency was “inactive”. With `C1CCC(NC2CCCCC2)CC1` the Potency was “inactive”. With `Nc1ccc(Cl)cc1` the Potency was “inactive”. With `O=S(=O)(c1ccc(Cl)cc1)c1ccc(Cl)cc1` the Potency was “inactive”. For `O=[N+]([O-])c1c(Cl)c(Cl)cc(Cl)c1Cl`, the Potency was “inactive”.
